Test results published in paper PMC5540273 (PLoS ONE, 2017).

How the values were obtained:
Details in all cases: concentration: 1 μM, replicates: in singlicate; n = 1
MYO3A = test system: MYO3A
MYO3B = test system: MYO3B
NDR1 = test system: T1, NDR1
T1 construct: gene STK38

NDR2 = test system: NDR2
NEK10 = test system: NEK10
NEK11 = test system: NEK11
NEK1 = test system: NEK1
NEK2 = test system: NEK2
NEK3 = test system: NEK3
NEK4 = test system: NEK4
NEK5 = test system: NEK5
NEK6 = test system: NEK6
NEK7 = test system: NEK7
NEK9 = test system: NEK9
NIK = test system: T2, NIK
T2 construct: gene MAP3K14

NIM1 = test system: T3, NIM1
T3 construct: gene MGC42105

NLK = test system: NLK
OSR1 = test system: T4, OSR1
T4 construct: gene OXSR1

PAK1 = test system: PAK1
PAK2 = test system: PAK2
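Also: KINOMEscan kinase panel screen.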

SMILES	%Inh (MYO3A)	%Inh (MYO3B)	%Inh (NDR1)	%Inh (NDR2)	%Inh (NEK10)	%Inh (NEK11)	%Inh (NEK1)	%Inh (NEK2)	%Inh (NEK3)	%Inh (NEK4)	%Inh (NEK5)	%Inh (NEK6)	%Inh (NEK7)	%Inh (NEK9)	%Inh (NIK)	%Inh (NIM1)	%Inh (NLK)	%Inh (OSR1)	%Inh (PAK1)	%Inh (PAK2)
CS(=O)(=O)Cc1ccc(Nc2nccc(-c3c(-c4cccc(NC(=O)C5CCCCC5)c4)nn4ncccc34)n2)cc1 [GSK350559]	0%	0%	0%	17%	22%	15%	0%	10%	32%	25%	15%	4%	18%	0%	0%	32%	1%	22%	7%	8%
Cc1cccc2c(-c3ccncn3)c(-c3ccc(F)cc3)nn12 [GW515532]	0%	0%	0%	0%	0%	0%	0%	23%	0%	0%	0%	0%	0%	5%	1%	14%	44%	10%	13%	8%
CS(=O)(=O)CCNCc1nc(-c2ccc3ncnc(Nc4ccc(OCc5ccccc5)c(Cl)c4)c3c2)cs1.Cl [GW582764]	30%	0%	0%	0%	11%	12%	0%	3%	0%	9%	0%	0%	0%	0%	4%	38%	0%	2%	15%	19%
CNc1cc(-c2ccc3c(N)n[nH]c3c2)nc(N)n1 [GSK2224810]	41%	0%	16%	19%	0%	0%	0%	0%	2%	0%	14%	0%	0%	0%	26%	20%	27%	0%	0%	0%
FC(F)(F)c1ccccc1-c1cc(-c2c[nH]nc2-c2ccccn2)ccn1 [GW679396]	10%	0%	22%	0%	9%	10%	0%	19%	0%	0%	4%	0%	1%	4%	13%	4%	18%	0%	6%	2%
O=C(Nc1n[nH]c2nc(-c3cccs3)c(Br)cc12)C1CCCC1 [SB-743341]	17%	42%	15%	15%	12%	0%	0%	0%	5%	0%	14%	16%	14%	15%	0%	15%	2%	8%	0%	13%
Cc1nccc(-c2c(-c3ccc(F)cc3)ncn2CCCN2CCOCC2)n1.Cl [SB-282975]	0%	0%	3%	7%	0%	16%	0%	4%	27%	0%	16%	20%	0%	13%	48%	15%	0%	15%	0%	6%
Cc1ccc(NC(=O)Nc2ccccc2F)cc1-c1ccc(C(=O)Nc2ccncc2)cc1 [GSK1398477]	19%	0%	0%	0%	9%	0%	0%	22%	13%	24%	16%	2%	10%	14%	7%	0%	0%	9%	0%	18%
Cn1cncc1-c1cc2c(Nc3ccc(OCc4ccccc4)cc3)ncnc2cn1 [GW281179]	10%	0%	10%	0%	17%	13%	0%	0%	0%	5%	26%	0%	0%	45%	3%	21%	29%	14%	10%	19%
CC(C)c1cc(-c2ccc3c(N)n[nH]c3c2)nc(N)n1 [GSK2250882]	9%	0%	17%	0%	8%	0%	0%	0%	0%	0%	0%	0%	0%	18%	0%	10%	19%	16%	20%	16%
